The source of these data is PubChem BioAssay.

The source made the active and inactive calls.

Assay [1] is described as follows: optical density shifts of acrAB sulA E. coli – strain DRC41, OD650, 48 h, E. coli filamentation inducer project, primary screen (AID 1152).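 Note: E. coli MC1000 strain DRC41 lacking acrAB efflux pump and sulA.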 The note with it: higher = more signal, called active from +8 up or from −8 down.
The nature of assay [2]: probe aLefty1 binding on compound microarray – biochemical, small-molecule microarray, 635/667 nm fluorescence, primary screen (AID 1153).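 Note: score merges spot fluorescence with signal-to-noise ratio from the scanned slide images.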 The note with it: higher = more signal.
The nature of assay [3]: plasmodial surface anion channel blockers, osmotic lysis – cell-based, P. falciparum Indochina, OD700, 1 h, primary screen (AID 1154). Conditions: P. falciparum Indochina infected RBC osmotic lysis, higher = more signal, called active from +8 up or from −8 down.
The nature of assay [4]: plasmodial surface anion channel blockers, osmotic lysis – cell-based, P. falciparum Indochina, OD700, 2 h, primary screen (AID 1155).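 Note: lysis reports solute entry through the parasite surface anion channel PSAC.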 The note with it: P. falciparum Indochina infected erythrocytes, higher = more signal, called active from +8 up or from −8 down.
The nature of assay [5]: changes in parasitized red cell lysis, either direction – P. falciparum Indochina, OD700, 3 h, PSAC antagonist project, primary screen (AID 1156). The note with it: P. falciparum-infected erythrocytes, osmotic lysis, higher = more signal, called active from +8 up or from −8 down.
A short description of assay [6]: plasmodial surface anion channel blockers, osmotic lysis – cell-based, P. falciparum Indochina, OD700, 18 h, primary screen (AID 1157). The note with it: P. falciparum Indochina infected erythrocytes, osmotic lysis OD700, 18 h; higher = more signal, called active from +8 up or from −8 down.
Assay [7] can be described thus: S6 kinase pathway phospho-S6 level changes – cell-based, A549, cytoblot, luminescence, serum-stimulated, primary screen (AID 1158).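 Note: serum-stimulated A549 lung adenocarcinoma cells; signal is phosphorylated S6 detected by cytoblot immunostaining with HRP secondary.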 Conditions: 5 h, higher = more signal.
Assay [8] addresses NADPH oxidase 2 (Homo sapiens) (UniProt P04839). In words: compounds shifting NOX2 Amplex Red fluorescence – cell-based, HEK293-NOX2, PMA-stimulated, NOX inhibitor project, primary screen (AID 1159). Note: test concentration not given here. Conditions: 45 min, higher = more signal, called active from +8 up or from −8 down.
The target of assay [9] is NADPH oxidase 4 (Homo sapiens) (UniProt Q9NPH5). In words: compounds shifting NOX4 Amplex Red fluorescence – cell-based, HEK293-NOX4, tetracycline-induced, NOX inhibitor project, primary screen (AID 1160). The note with it: HEK293-NOX4, Amplex Red H2O2 fluorescence, 45 min; higher = more signal, called active from +8 up or from −8 down.
The target of assay [10] is NADPH oxidase 5 (Homo sapiens) (UniProt Q96PH1). Description: compounds shifting NOX5 Amplex Red fluorescence – cell-based, HEK293-NOX5, NOX inhibitor project, primary screen (AID 1161). The note with it: HEK293-NOX5, ionomycin, 45 min, higher = more signal.
Assay [11] in a line: compound effects on lung adenocarcinoma cell viability – A549, calcein-AM fluorescence, 48 h, basal, profiling panel (AID 1162). Note: test concentration not given here. Conditions: higher = more signal.
Assay [12] can be described thus: compound effects on differentiated 3T3-L1 adipocyte viability – cell-based, 3T3-L1 adipocytes, calcein-AM fluorescence, 48 h, basal, profiling panel (AID 1163). Note: test concentration not given here. Conditions: 3T3-L1 adipocytes viability, higher = more signal.
The nature of assay [13]: compound effects on hepatocellular carcinoma cell viability – HepG2, calcein-AM fluorescence, 48 h, basal, profiling panel (AID 1164). Note: test concentration not given here. The note with it: higher = more signal.
Assay [14] in a line: compound effects on multiple myeloma cell viability – MM1S, calcein-AM fluorescence, 48 h, basal, profiling panel (AID 1165). Note: test concentration not given here. Conditions: higher = more signal.
A short description of assay [15]: calcein-AM signal in unstimulated myeloma cells – cell-based, calcein-AM fluorescence, 48 h, PK04 Diversity Set, profiling panel (AID 1166).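 Note: cells grown under basal conditions without added stimulus; test concentration not given here.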 The note with it: RPMI8226 myeloma viability, higher = more signal.
Assay [16] can be described thus: JC-1 mitochondrial signal, unstimulated HepG2 cells – cell-based, JC-1 fluorescence, 24 h, 100 nL compound, profiling panel (AID 1167). Note: test concentration not given here. The note with it: HepG2 mitochondrial potential, higher = more signal.
A short description of assay [17]: JC-1 mitochondrial signal, unstimulated adipocytes – cell-based, JC-1 fluorescence, 3T3-L1 adipocytes, 24 h, 100 nL compound, profiling panel (AID 1168). Note: test concentration not given here. The note with it: JC-1 mitochondrial fluorescence, higher = more signal, called active from +8 up or from −8 down.
Assay [18] in a line: JC-1 mitochondrial signal, unstimulated myeloma cells – cell-based, JC-1 fluorescence, RPMI8226, 24 h, 100 nL compound, profiling panel (AID 1169). Note: test concentration not given here. The note with it: JC-1 mitochondrial potential fluorescence, higher = more signal.
Assay [19] can be described thus: JC-1 mitochondrial signal, unstimulated MM1S myeloma – cell-based, JC-1 fluorescence, 24 h, 100 nL compound, profiling panel (AID 1170). Note: test concentration not given here. The note with it: MM1S mitochondrial potential, higher = more signal.
A short description of assay [20]: resazurin metabolic signal in A549 cells – cell-based, resazurin fluorescence, 24 h, PK04 Diversity Set, profiling panel (AID 1171). Note: test concentration not given here. Conditions: A549 viability, higher = more signal, called active from +8 up or from −8 down. In general terms: Resazurin is reduced to fluorescent resorufin, in cell work by metabolically active cells.

Sequence of NADPH oxidase 4 (Homo sapiens) (Q9NPH5 whole entry, looked up): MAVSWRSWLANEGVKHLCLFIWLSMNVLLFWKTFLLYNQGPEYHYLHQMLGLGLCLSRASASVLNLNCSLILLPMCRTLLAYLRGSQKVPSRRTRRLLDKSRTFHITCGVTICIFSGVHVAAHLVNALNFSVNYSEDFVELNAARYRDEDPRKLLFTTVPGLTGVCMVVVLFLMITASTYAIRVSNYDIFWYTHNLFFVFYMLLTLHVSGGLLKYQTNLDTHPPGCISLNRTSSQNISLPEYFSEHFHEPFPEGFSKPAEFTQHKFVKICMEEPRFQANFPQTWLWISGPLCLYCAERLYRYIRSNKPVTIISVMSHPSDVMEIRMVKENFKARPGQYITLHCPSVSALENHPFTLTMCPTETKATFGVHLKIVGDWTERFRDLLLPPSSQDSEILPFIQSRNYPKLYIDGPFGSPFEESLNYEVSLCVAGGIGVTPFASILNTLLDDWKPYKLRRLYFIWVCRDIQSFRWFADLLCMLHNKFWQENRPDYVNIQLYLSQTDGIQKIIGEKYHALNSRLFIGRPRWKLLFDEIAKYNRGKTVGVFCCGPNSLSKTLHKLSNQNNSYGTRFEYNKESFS
Sequence of NADPH oxidase 5 (Homo sapiens) (Q96PH1 whole entry, looked up): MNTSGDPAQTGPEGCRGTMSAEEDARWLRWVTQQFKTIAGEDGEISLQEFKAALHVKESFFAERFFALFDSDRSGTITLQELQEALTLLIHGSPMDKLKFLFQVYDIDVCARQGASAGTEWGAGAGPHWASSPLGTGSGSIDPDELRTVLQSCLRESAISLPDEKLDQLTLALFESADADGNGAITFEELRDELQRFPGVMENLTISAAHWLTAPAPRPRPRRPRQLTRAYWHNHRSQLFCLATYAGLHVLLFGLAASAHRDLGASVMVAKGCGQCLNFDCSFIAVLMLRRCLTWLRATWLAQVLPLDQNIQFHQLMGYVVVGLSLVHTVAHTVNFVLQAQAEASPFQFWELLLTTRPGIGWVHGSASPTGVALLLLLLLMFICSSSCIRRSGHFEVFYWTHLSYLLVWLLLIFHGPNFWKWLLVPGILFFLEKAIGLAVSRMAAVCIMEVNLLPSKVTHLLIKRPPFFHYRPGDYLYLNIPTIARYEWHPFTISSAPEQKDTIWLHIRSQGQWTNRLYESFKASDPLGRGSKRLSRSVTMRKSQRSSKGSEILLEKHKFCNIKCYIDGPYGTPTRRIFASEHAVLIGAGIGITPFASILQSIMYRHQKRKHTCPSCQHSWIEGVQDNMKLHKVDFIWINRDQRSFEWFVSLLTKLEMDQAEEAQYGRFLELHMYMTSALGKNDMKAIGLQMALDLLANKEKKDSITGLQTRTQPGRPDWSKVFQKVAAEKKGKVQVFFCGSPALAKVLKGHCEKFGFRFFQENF
Sequence of NADPH oxidase 2 (Homo sapiens) (P04839 whole entry, looked up): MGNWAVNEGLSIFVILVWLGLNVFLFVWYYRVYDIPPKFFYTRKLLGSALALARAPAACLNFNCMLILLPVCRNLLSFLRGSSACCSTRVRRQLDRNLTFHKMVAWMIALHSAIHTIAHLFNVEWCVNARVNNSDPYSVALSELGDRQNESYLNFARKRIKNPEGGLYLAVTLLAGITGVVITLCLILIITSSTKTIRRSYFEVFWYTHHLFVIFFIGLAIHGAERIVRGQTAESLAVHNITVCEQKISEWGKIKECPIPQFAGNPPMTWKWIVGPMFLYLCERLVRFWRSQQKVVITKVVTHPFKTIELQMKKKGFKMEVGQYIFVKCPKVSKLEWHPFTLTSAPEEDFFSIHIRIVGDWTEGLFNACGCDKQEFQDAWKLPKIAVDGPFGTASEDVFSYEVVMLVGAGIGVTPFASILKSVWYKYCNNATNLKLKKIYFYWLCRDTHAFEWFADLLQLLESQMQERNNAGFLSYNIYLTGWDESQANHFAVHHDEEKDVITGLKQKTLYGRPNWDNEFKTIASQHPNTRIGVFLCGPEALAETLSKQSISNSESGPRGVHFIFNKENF

As for `CC(C)(C)N1C(=O)[C@H]2[C@H]3[C@H](O)C=CC(=O)[C@@H]3CC[C@H]2C1=O`, the z-score is -0.0926 (inactive) in assay [1]; -0.007 (inactive) in [3]; -0.566 (inactive) in assay [4]; -0.562 (inactive) in assay [5]; -0.43 (inactive) in assay [6]; 0.0787 in assay [7]. For the same compound, the z-score in assay [8] is 0.497 (inactive); in assay [9], -1.67 (inactive); in [10], -0.47; in assay [11], -0.269; in assay [12], 0.815; in assay [13], 0.282. Further, the z-score in [14] was 0.326; in [15], 0.311; in [16], 0.102; in [17], -0.211 (inactive); in assay [18] it was -0.0172; in assay [19], 1.19. Besides, in assay [20], the z-score is 0.0796 (inactive). In addition, the composite z-score in assay [2] is -0.286.
With `CON=C1[C@H]2CCn3c(=O)n(-c4ccccc4)c(=O)n3[C@H]2[C@H](O)[C@@H]2O[C@H]12`, the z-score in assay [1] was -1.04 (inactive); in [3], -0.713 (inactive); in assay [4], -1.53 (inactive); in assay [5], -0.801 (inactive); in assay [6] it was -1.77 (inactive); in [7] it was 1.56. The z-score was 0.0197 (inactive) in [8]; 0.3 (inactive) in assay [9]; 1.26 in [10]; 0.828 in [11]; 0.384 in assay [12]; 0.739 in [13]. Also, the z-score was -0.211 in [14]; 0.483 in [15]; -1.17 in assay [16]; 1.86 (inactive) in assay [17]; 0.391 in assay [18]; 0.68 in assay [19]. The z-score in assay [20] was -0.378 (inactive). The compound also showed a composite z-score in assay [2] of -0.108.
In the case of `COC(=O)[C@H](C)NC(=O)CCC1CC(OC(=O)NCc2ccc3c(c2)OCO3)CC2(CCCC(COC(=O)NCCc3ccccc3OC)O2)O1` (stereo not given in full), the z-score was -0.0563 (inactive) in [1]; 20.9 (active) in assay [3]; 5.56 (inactive) in [4]; -0.257 (inactive) in assay [5]; 0.566 (inactive) in assay [6]; 1.15 in assay [7]. Besides, the z-score in [8] is 0.221 (inactive); in assay [9], 0.301 (inactive); in assay [10], 0.339; in assay [11], -0.949; in [12], -0.976; in assay [13], -2.36. The z-score in [14] was -3.53; in assay [15], -1.56; in assay [16] it was -1.34; in assay [17], 0.354 (inactive); in [18], -0.241; in assay [19], -0.735. Further, the z-score in assay [20] is 0.389 (inactive). Besides, the composite z-score in assay [2] is -0.162.
`CC(C)CCN1CCc2nc(COc3ccccc3)c3c(c2C1)CO[C@@H](C)C3`: the z-score was -0.152 (inactive) in assay [1]; 3.22 (inactive) in [3]; 0.326 (inactive) in [4]; 0.331 (inactive) in assay [5]; 0.101 (inactive) in [6]; -0.356 in assay [7]. Moreover, the z-score in assay [8] is 1.2 (inactive); in [9] it was 0.131 (inactive); in assay [10], 0.242; in assay [11], -0.304; in assay [12] it was -0.225; in assay [13] it was 0.665. In addition, the z-score was 0.246 in assay [14]; -0.396 in assay [15]; 1.66 in assay [16]; -0.000112 (inactive) in assay [17]; -0.724 in [18]; 1.09 in assay [19]. Further, the z-score in assay [20] was -0.0622 (inactive). This compound yielded a composite z-score in assay [2] of 0.0768.
For `CCOC(=O)[C@H](Cc1ccccc1)NC(=O)CCC1CC(OC(=O)NCCc2ccc(F)cc2)CC2(CCCC(COC(=O)NCC3CCCCC3)O2)O1` (stereo not given in full), the z-score in assay [1] was 1.08 (inactive); in assay [3], -0.0955 (inactive); in [4], 0.672 (inactive); in [5], 0.753 (inactive); in assay [6] it was 0.416 (inactive); in assay [7], 0.681. Also, the z-score in assay [8] is 0.102 (inactive); in assay [9], 1.12 (inactive); in assay [10] it was 0.0102; in assay [11] it was 1.35; in assay [12], -0.78; in assay [13] it was 0.901. The z-score in [14] is -3.14; in [15], 0.219; in assay [16] it was 0.809; in assay [17] it was 0.367 (inactive); in assay [18], -0.0221; in assay [19], -1.29. In addition, the z-score in assay [20] is 0.384 (inactive). Besides, the composite z-score in [2] was -0.0536.
For the compound `COC(=O)CC=C[C@@H](C)[C@H](OCc1cccc(-c2ccccc2)c1)C1CCCCC1`, the z-score in assay [1] was -0.249 (inactive); in [3] it was 1.56 (inactive); in assay [4], 1.02 (inactive); in [5] it was 0.0674 (inactive); in [6], 0.367 (inactive); in assay [7] it was -0.484. In addition, the z-score is -0.491 (inactive) in [8]; 0.228 (inactive) in assay [9]; -0.471 in assay [10]; 0.687 in assay [11]; -0.328 in [12]; -0.0634 in assay [13]. For the same compound, the z-score in [14] was -1.92; in assay [15] it was -0.771; in assay [16] it was -0.579; in assay [17], 0.57 (inactive); in [18], -0.165; in assay [19], -0.172. Also, the z-score in assay [20] was 0.2 (inactive). The compound also registered a composite z-score in assay [2] of -0.289.
For the compound `C[C@H]1CC[C@H]2C(=O)OC(CO)CN2[C@@H]1c1ccc(Br)cc1` (stereo not given in full), the z-score in [1] was -0.565 (inactive); in assay [3], 0.382 (inactive); in assay [4], 0.675 (inactive); in assay [5], 0.647 (inactive); in assay [6], 0.223 (inactive); in assay [7], -0.42. Moreover, the z-score is 0.923 (inactive) in assay [8]; -1.15 (inactive) in [9]; 0.324 in assay [10]; 0.228 in [11]; 0.764 in [12]; -0.592 in assay [13]. Also, the z-score in [14] was -2.22; in assay [15], 0.0966; in assay [16], 0.292; in assay [17], -0.18 (inactive); in assay [18], 0.859; in assay [19], 0.23. For the same compound, the z-score in assay [20] is 0.746 (inactive). Moreover, in [2], the composite z-score is -0.0918.
Take `CCN1C(=O)[C@@H]2[C@H]3C(=CC[C@@H]2C1=O)C1(OCCCO1)[C@H]1O[C@H]1[C@H]3O`: the z-score was -0.721 (inactive) in assay [1]; 27.2 (active) in assay [3]; 12.1 (active) in [4]; 1.38 (inactive) in assay [5]; 1.18 (inactive) in assay [6]; -0.295 in assay [7]. Also, the z-score is 0.104 (inactive) in [8]; -5.5 (inactive) in assay [9]; -5.86 in [10]; -4.56 in assay [11]; -1.03 in assay [12]; -4.61 in assay [13]. Further, the z-score in [14] was -3.56; in [15], -3.24; in assay [16] it was -3.62; in [17], -5.63 (inactive); in assay [18] it was -1.04; in [19] it was -3.04. For the same compound, the z-score in assay [20] was -3.14 (inactive). Moreover, the composite z-score in [2] came to 0.167.
On to `COC(=O)[C@@H]1CC[C@H](C)[C@@H](c2ccc(C)cc2)N1C(=O)c1ccc(C=NO[C@H](C)c2cn([C@@H]3COC[C@H]3O)nn2)cc1`, for which the z-score in assay [1] was 0.153 (inactive); in [3], 22.6 (active); in [4], 3.19 (inactive); in [5], 0.615 (inactive); in assay [6], 1.52 (inactive); in assay [7], -0.477. For the same compound, the z-score in assay [8] was -0.166 (inactive); in assay [9], 0.124 (inactive); in assay [10], 0.196; in assay [11], 0.278; in [12], -1.16; in [13], -0.482. Further, the z-score was 0.673 in assay [14]; -0.486 in [15]; -1.12 in assay [16]; -0.579 (inactive) in assay [17]; -0.916 in assay [18]; -0.985 in [19]. Moreover, in assay [20], the z-score was 0.339 (inactive). This compound returned a composite z-score in [2] of 0.109.
